Several values for one entry are separate records, joined by “and”; a condition that tells them apart may be missing. Identical values can stand only once. The panel holds about 83,000 compounds, 20% with a hit somewhere; the sample as a whole holds those more often.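 In brief: 96-well plates, 48 h treatment, single concentration, percent growth endpoint.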 Activity calls are given as the source filed them. The calls were made as follows: active = growth percent below 10; inactive = the rest.
Key:
Assay in all cases: NCI-60 one-dose screen, 48 h (100 = growth as untreated, 0 = no growth, -100 = all killed)
[1] = tested on: HCT-15 colon
[2] = tested on: HT29 colon
[3] = tested on: SNB-75 CNS
[4] = tested on: SNB-19 CNS
[5] = tested on: U251 CNS
[6] = tested on: PC-3 prostate
[7] = tested on: SK-MEL-5 melanoma
[8] = tested on: UACC-62 melanoma
[9] = tested on: LOX IMVI melanoma
[10] = tested on: SK-MEL-28 melanoma

Measured: growth

O=c1ccc2nc(-c3ccccn3)nn(-c3ccccc3)c-2c1
inactive: [3]; 10 µM unless noted 98.4% | [4]; 10 µM unless noted 98.9% | [5]; 10 µM unless noted 98.3% | [6]; 10 µM unless noted 89% | [7]; 10 µM unless noted 36% | [8]; 10 µM unless noted 72.7% | [9]; 10 µM unless noted 11.7% | [10]; 10 µM unless noted 70.7%
active: [1]; 10 µM unless noted -48% | [2]; 10 µM unless noted -44.2%

COc1cc(Nc2nc3ccccc3cc2C(=O)Nc2ccc(F)c(F)c2)cc(OC)c1OC
inactive: [1]; 10 µM unless noted 13.5% | [2]; 10 µM unless noted 28.5% | [3]; 10 µM unless noted 45.4% | [4]; 10 µM unless noted 25.3% | [5]; 10 µM unless noted 19.1% | [6]; 10 µM unless noted 10.7% | [7]; 10 µM unless noted 13.8% | [8]; 10 µM unless noted 12.9% | [9]; 10 µM unless noted 17.6% | [10]; 10 µM unless noted 35.7%

CCCNNC(=O)/C=C/c1ccc(CNCCc2c(C)[nH]c3ccccc23)cc1
inactive: [1]; 10 µM unless noted 42.8% [2.5 µM] | [3]; 10 µM unless noted 56.9% [2.5 µM] | [4]; 10 µM unless noted 28.6% [2.5 µM] | [6]; 10 µM unless noted 31.5% [2.5 µM] | [10]; 10 µM unless noted 10.1% [2.5 µM]
active: [2]; 10 µM unless noted 5.78% [2.5 µM] | [5]; 10 µM unless noted 8.11% [2.5 µM] | [7]; 10 µM unless noted -13.3% [2.5 µM] | [8]; 10 µM unless noted -46% [2.5 µM] | [9]; 10 µM unless noted 0.891% [2.5 µM]

Cc1ccc(NC(=O)c2sc3nc(C)c(C(=O)c4ccccc4)cc3c2N)cc1
inactive: [1]; 10 µM unless noted 83.1% | [2]; 10 µM unless noted 102% | [3]; 10 µM unless noted 70.7% | [4]; 10 µM unless noted 83.3% | [5]; 10 µM unless noted 88.5% | [6]; 10 µM unless noted 92.2% | [7]; 10 µM unless noted 94.1% | [8]; 10 µM unless noted 79.5% | [9]; 10 µM unless noted 94.9% | [10]; 10 µM unless noted 92%

CN(C)CCNc1ncc(F)c(-c2cnc3cc(-c4cnn(C)c4)ccn23)n1
inactive: [1]; 0.005 µM 99.2% | [1]; 30 µM 31.2% | [2]; 0.005 µM 99.7% | [2]; 30 µM 42.8% | [3]; 0.005 µM 100% | [3]; 30 µM 50% | [4]; 0.005 µM 97% | [4]; 30 µM 73.4% | [5]; 0.005 µM 96.3% | [5]; 30 µM 75.9% | [6]; 0.005 µM 103% | [6]; 30 µM 44.9% | [7]; 10 µM unless noted 101% [0.005 µM] | [8]; 0.005 µM 98% | [8]; 30 µM 82.7% | [9]; 0.005 µM 98.6% | [9]; 30 µM 19.9% | [10]; 0.005 µM 105% | [10]; 30 µM 96.7%

Cc1ccc(-c2nc(SCC(=O)c3ccc(C#N)cc3)[nH]c(=O)c2C#N)cc1
inactive: [1]; 10 µM unless noted 105% | [2]; 10 µM unless noted 97.9% | [3]; 10 µM unless noted 87.5% | [4]; 10 µM unless noted 106% | [5]; 10 µM unless noted 100% | [6]; 10 µM unless noted 104% | [7]; 10 µM unless noted 114% | [8]; 10 µM unless noted 99.2% | [9]; 10 µM unless noted 92.9% | [10]; 10 µM unless noted 103%

CCOC(=O)C1=C(C)N=C2SC=C(c3ccc(F)cc3)N2[C@H]1c1cn(-c2ccccc2)nc1-c1ccc(Cl)cc1
inactive: [1]; 10 µM unless noted 92.9% | [2]; 10 µM unless noted 101% | [3]; 10 µM unless noted 78.2% | [4]; 10 µM unless noted 92.1% | [5]; 10 µM unless noted 88% | [6]; 10 µM unless noted 80.7% | [7]; 10 µM unless noted 96.4% | [8]; 10 µM unless noted 81.6% | [9]; 10 µM unless noted 95.7% | [10]; 10 µM unless noted 106%

O=C(/C=C/c1cccc(Oc2ccc(Cl)cc2)c1)c1ccccc1
inactive: [1]; 10 µM 80.8% | [2]; 10 µM 84.2% | [3]; 10 µM 82.8% | [4]; 10 µM 90.5% | [5]; 10 µM 76% | [6]; 10 µM 84.5% | [7]; 10 µM 105% | [8]; 10 µM 100% | [9]; 10 µM 38.2% | [10]; 10 µM 101%
active: [1]; 100 µM -72.6% | [2]; 100 µM -67% | [3]; 100 µM -94.8% | [4]; 100 µM -77.3% | [5]; 100 µM -100% | [6]; 100 µM -72.3% | [7]; 100 µM -97.3% | [8]; 100 µM -71.9% | [9]; 100 µM -99.3% | [10]; 100 µM -82.2%

CCN(Cc1ccccc1)c1ccc(/C=C2\COc3ccccc3C2=O)cc1
inactive: [1]; 10 µM 94% | [1]; 100 µM 23.6% | [2]; 10 µM 99.7% | [3]; 10 µM 93.2% | [3]; 100 µM 57.6% | [4]; 10 µM 98.9% | [4]; 100 µM 50.4% | [5]; 10 µM 96% | [5]; 100 µM 19.1% | [6]; 10 µM 87.1% | [6]; 100 µM 26.5% | [7]; 10 µM 102% | [8]; 10 µM 87% | [8]; 100 µM 31% | [9]; 10 µM 96.3% | [9]; 100 µM 37.5% | [10]; 10 µM 99.9% | [10]; 100 µM 53.1%
active: [2]; 100 µM 5.56% | [7]; 100 µM 6.96%

CCN(CC)CC#CCOC(=O)[C@]1(C)CCC[C@]2(C)c3ccc(C(C)C)cc3CC[C@@H]12
inactive: [1]; 10 µM unless noted 52.4% | [2]; 10 µM unless noted 46.5% | [3]; 10 µM unless noted 97.5% | [4]; 10 µM unless noted 92% | [5]; 10 µM unless noted 79.7% | [6]; 10 µM unless noted 64.3% | [7]; 10 µM unless noted 77.1% | [8]; 10 µM unless noted 71.8% | [9]; 10 µM unless noted 92.6% | [10]; 10 µM unless noted 84.8%

CN1CCCc2cc(/C=C3\SC(=S)N(C(Cc4ccc(O)cc4)C(=O)O)C3=O)ccc21 (centres undefined)
inactive: [1]; 10 µM unless noted 101% | [2]; 10 µM unless noted 110% | [3]; 10 µM unless noted 89.9% | [4]; 10 µM unless noted 92.2% | [5]; 10 µM unless noted 94.7% | [6]; 10 µM unless noted 101% | [7]; 10 µM unless noted 100% | [8]; 10 µM unless noted 93.6% | [9]; 10 µM unless noted 93.8% | [10]; 10 µM unless noted 113%

CC(C)(C)CC(N)=O
inactive: [1]; 10 µM unless noted 94.9% | [2]; 10 µM unless noted 102% | [3]; 10 µM unless noted 96.4% | [4]; 10 µM unless noted 101% | [5]; 10 µM unless noted 95.1% | [6]; 10 µM unless noted 97.9% | [7]; 10 µM unless noted 94.1% | [8]; 10 µM 103% | [8]; 100 µM 79.5% and 18.4% | [10]; 10 µM unless noted 102%

C/C(=C(\c1ccc(OCCN2CCOCC2)cc1)c1ccc(OC(=O)C2CCCCC2)cc1)c1ccc(Cl)cc1
inactive: [1]; 10 µM unless noted 97.7% | [2]; 10 µM unless noted 76.3% | [3]; 10 µM unless noted 109% | [4]; 10 µM unless noted 100% | [5]; 10 µM unless noted 99.5% | [6]; 10 µM unless noted 68.2% | [7]; 10 µM unless noted 91.6% | [8]; 10 µM unless noted 87.9% | [9]; 10 µM unless noted 102% | [10]; 10 µM unless noted 99.1%

CCN(CC)CCOc1ccccc1C
inactive: [1]; 10 µM unless noted 107% | [2]; 10 µM unless noted 101% | [3]; 10 µM unless noted 98.6% | [4]; 10 µM unless noted 104% | [5]; 10 µM unless noted 108% | [6]; 10 µM unless noted 97.3% | [7]; 10 µM unless noted 102% | [8]; 10 µM unless noted 101% | [9]; 10 µM unless noted 104% | [10]; 10 µM unless noted 98.3%

COc1c(F)cc(-n2c(C(=O)N3CC(F)C3)cc3cccnc32)cc1F
inactive: [1]; 10 µM unless noted 98.6% | [2]; 10 µM unless noted 104% | [3]; 10 µM unless noted 82.2% | [4]; 10 µM unless noted 94.2% | [5]; 10 µM unless noted 97.7% | [6]; 10 µM unless noted 95.3% | [7]; 10 µM unless noted 99% | [8]; 10 µM unless noted 101% | [9]; 10 µM unless noted 84.2% | [10]; 10 µM unless noted 122%

NNCCc1ccccc1
inactive: [1]; 10 µM unless noted 99.7% and 91.6% | [2]; 10 µM unless noted 96.5% and 100% | [3]; 10 µM unless noted 107% and 78.7% | [4]; 10 µM unless noted 98.5% and 102% | [5]; 10 µM unless noted 104% and 93.7% | [6]; 10 µM unless noted 92% and 94.6% | [7]; 10 µM unless noted 90.7% and 93.7% | [8]; 10 µM unless noted 89.9% | [9]; 10 µM unless noted 98.2% and 88% | [10]; 10 µM unless noted 110% and 95.5%

COc1cc(Cl)cc(-c2nn(C(=O)NS(=O)(=O)c3ccc(Cl)cc3)cc2-c2ccncc2)c1
inactive: [1]; 10 µM unless noted 98.4% | [2]; 10 µM unless noted 30.8% | [4]; 10 µM unless noted 97.2% | [5]; 10 µM unless noted 70.6% | [6]; 10 µM unless noted 88.9% | [7]; 10 µM unless noted 95.2% | [8]; 10 µM unless noted 73.3% | [9]; 10 µM unless noted 45.5% | [10]; 10 µM unless noted 95.8%
active: [3]; 10 µM unless noted -8.56%

Cc1ccc2[nH]c(=S)[nH]c(=O)c2c1
inactive: [1]; 10 µM unless noted 106% | [2]; 10 µM unless noted 102% | [3]; 10 µM unless noted 80.5% | [4]; 10 µM unless noted 101% | [5]; 10 µM unless noted 95% | [6]; 10 µM unless noted 102% | [7]; 10 µM unless noted 100% | [8]; 10 µM unless noted 103% | [9]; 10 µM unless noted 95.5% | [10]; 10 µM unless noted 111%

CCOC(=O)c1cnn(-c2ccc(S(N)(=O)=O)cc2)c1N
inactive: [1]; 10 µM unless noted 108% | [2]; 10 µM unless noted 102% | [3]; 10 µM unless noted 78.1% | [4]; 10 µM unless noted 100% | [5]; 10 µM unless noted 103% | [6]; 10 µM unless noted 103% | [7]; 10 µM unless noted 113% | [8]; 10 µM unless noted 97.5% | [9]; 10 µM unless noted 96.9% | [10]; 10 µM unless noted 106%

C=C(CN1CC=CCC1)[C@@H]1CC[C@]2(COC(C)=O)CC[C@]3(C)[C@H](CC[C@@H]4[C@@]5(C)CC[C@H](O)C(C)(C)[C@@H]5CC[C@]43C)[C@@H]12
inactive: [1]; 10 µM unless noted 101% | [2]; 10 µM unless noted 79.7% | [3]; 10 µM unless noted 98.9% | [4]; 10 µM unless noted 97.1% | [5]; 10 µM unless noted 92.8% | [6]; 10 µM unless noted 79.6% | [7]; 10 µM unless noted 99.3% | [8]; 10 µM unless noted 92.3% | [9]; 10 µM unless noted 100% | [10]; 10 µM unless noted 105%

C=C1C(=O)O[C@H]2[C@H]1CC/C(COC(=O)NCc1ccc(Cn3c(=O)sn(CCCI)c3=O)cc1)=C\CC[C@@]1(C)O[C@@H]21
active: [2]; 10 µM unless noted -46.1% | [9]; 10 µM unless noted -24.5% | [10]; 10 µM unless noted 4.93%
inactive: [1]; 10 µM unless noted 26.9% | [3]; 10 µM unless noted 71.7% | [4]; 10 µM unless noted 96.2% | [5]; 10 µM unless noted 50.9% | [6]; 10 µM unless noted 49.2% | [7]; 10 µM unless noted 91.9% | [8]; 10 µM unless noted 15.6%

CCCCCO/N=C\c1c2c(O)c3c(O)c(C)c4c(c3c1O)C(=O)C(C)(O/C=C\C(OC)C(C)C(OC(C)=O)C(C)C(O)C(C)C(O)C(C)/C=C\C=C(\C)C(=O)N2)O4 (centres undefined)
inactive: [1]; 10 µM unless noted 16.1% | [3]; 10 µM unless noted 39.3% | [4]; 10 µM unless noted 33.5% | [5]; 10 µM unless noted 16.8% | [6]; 10 µM unless noted 13.1% | [7]; 10 µM unless noted 15.3% | [8]; 10 µM unless noted 24.1% | [9]; 10 µM unless noted 23.2% | [10]; 10 µM unless noted 39.5%
active: [2]; 10 µM unless noted 2.51%

Source: PubChem BioAssay (NCI)
